Test results taken from PubChem BioAssay (NCATS).
Records with an inconclusive call do not appear. Entries that show only a call come without a potency. Calls of active or inactive are those of the source. The call rests on the fitted dose curve; in most records, active means well fitted curve in the direction sought with a large enough effect; inconclusive means small, poorly fitted or top-dose-only effect, or another doubt; inactive means no such curve, though single readings can be large; an effect the other way counts as inactive or inconclusive.

Assays:
[1] = target: Aldehyde dehydrogenase, mitochondrial (Homo sapiens) (UniProt P05091); assay: qHTS for Inhibitors of the Aldehyde Dehydrogenase Family (ALDH2) Primary screen (AID 2061308); further: nearly all actives have a fitted effect of over 55% in size
[2] = target: Retinaldehyde dehydrogenase 3 (Homo sapiens) (UniProt P47895); assay: qHTS for Inhibitors of the Aldehyde Dehydrogenase Family (ALDH1A3) Primary screen (AID 2061315)

| Structure (SMILES) | Potency [1] | Potency [2] |
| --- | --- | --- |
| CC(C)Nc1oc(-c2cccc3ccccc23)nc1C#N | inactive | inactive |
| O=C(O)c1ccc(-c2cccc(-c3nn4c(=O)cc(N5CCNCC5)nc4s3)c2)cc1 | inactive | inactive |
| Cc1nnc(-c2ccccc2)n1CCCn1ccnc1 | inactive | inactive |
| CCCCNc1nc(C)nc2c1nc(-c1ccccc1)n2CCCN(C)C | inactive | inactive |
| CC(=O)Nc1sc2c(c1-c1ccc3[nH]ccc3c1)CCNC2 | inactive | inactive |
| Cc1cccc(-n2cnc3cc(C(=O)N4CCC(C(F)(F)F)CC4)ccc32)c1 | inactive | inactive |
| N#Cc1ccc(S(=O)(=O)N2CCN(S(=O)(=O)c3ccc4c(c3)OCCO4)CC2)cc1 | inactive | inactive |
| CCCn1c(-c2ccc(F)cc2)nc2c(N3CCC(N(C)C)C3)nc(C)nc21 (centres undefined) | inactive | inactive |
| Brc1sc2c(c1-c1nc3ccccc3s1)CCNC2 | inactive | inactive |
| O=C(OCC#CCSc1nnc(-c2ccc(F)cc2)o1)c1ccc(F)cc1 | inactive | inactive |
| O=S1(=O)N=C(Oc2cccc(-c3ccccc3)c2)c2ccccc21 | inactive | inactive |
| CCC(C)C(=O)OC1C(C)C2(O)C(C=C(CO)CC3(O)C(=O)C(C)=CC32)C2C(C)(C)C12OC(=O)C(C)C (centres undefined) | inactive | inactive |
| Cc1cccc(-c2[nH]c(Cc3cccc(C(N)=O)c3)nc2-c2ccc3nccnc3c2)n1 | inactive | inactive |
| COc1cc(O)c(C(CC(=O)N2CCOCC2)c2ccc(C)cc2)c(OC)c1 (centres undefined) | inactive | inactive |
| Cc1ccc(OCCn2c(CCNCC3CCCCC3)nc3ccccc32)cc1 | inactive | inactive |
| CCOc1cc(CCNC(=O)c2cc3sccc3n2Cc2ccccc2)cc(F)c1OCC | inactive | inactive |
| Cc1ccc(-c2ccc(=O)n(CC(=O)NCCc3ccc(O)cc3)n2)cc1 | inactive | inactive |
